The values below come from PubChem BioAssay (NCI).

The structures appear in SMILES notation. The panel holds about 83,000 compounds, 20% with a hit somewhere; the sample as a whole holds those more often.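 Note: values are percent growth. 100 is the growth of untreated cells, values between 100 and 0 indicate rising inhibition; between -100 and 0 indicates cell death.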 Values without a mark were called inactive. Calls of active or inactive are those of the source. The calls were made as follows: active = growth percent below 10; inactive = the rest.

Test systems include DU-145 prostate; K-562 leukemia; MALME-3M melanoma; MDA-MB-231 breast; RXF 393 renal; SF-268 CNS; SF-295 CNS; SF-539 CNS; UACC-257 melanoma; M14 melanoma.
What all share (test): NCI-60 one-dose screen, 48 h (100 = growth as untreated, 0 = no growth, -100 = all killed)
Settings in all cases: 10 µM

Turning to `C=CC(O)CCC` (stereo not given), the growth in the assay on DU-145 prostate is 112%; with K-562 leukemia, 104%; in the assay on MALME-3M melanoma, 106%; in the assay with MDA-MB-231 breast, 106%; in the assay on RXF 393 renal, 121%; in the assay on SF-268 CNS, 107%. Also, the figures for the growth in the assay on SF-295 CNS, in the assay with SF-539 CNS and in the assay with UACC-257 melanoma were 91.1%, 102% and 90.3%, respectively.

As to `COC(=O)c1ccc(C(C)C)cc1`, the growth is 105% with DU-145 prostate; 116% in the assay on K-562 leukemia; 99.9% in the assay on MALME-3M melanoma; 113% in the assay on MDA-MB-231 breast; 122% in the assay with RXF 393 renal; 101% in the assay on SF-268 CNS. For the same molecule, the growth is 100% in the assay on SF-295 CNS, 102% in the assay with SF-539 CNS and 90.9% with UACC-257 melanoma.

As to `O=S(=O)(O)CC(O)CN1CCN(CCO)CC1` (stereo not given), the growth with DU-145 prostate was 111%; in the assay on K-562 leukemia it was 97.4%; in the assay on MALME-3M melanoma, 114%; in the assay on MDA-MB-231 breast, 119%; with RXF 393 renal it was 105%; in the assay on SF-268 CNS, 109%. Further, the growth in the assay on SF-295 CNS is 119%; in the assay on SF-539 CNS, 111%; in the assay on UACC-257 melanoma, 97.8%.

Regarding `COc1cc2c(cc1O)CC[C@@H]1C2CC[C@@]2(C)C1CC[C@@H]2O` (stereo not given in full), the growth in the assay on DU-145 prostate is 11%; with K-562 leukemia, 2.79% (active); in the assay with MALME-3M melanoma, 48.1%; in the assay with MDA-MB-231 breast, 26.7%; in the assay on RXF 393 renal it was -4.44% (active); in the assay with SF-268 CNS it was 50.6%. In addition, the growth with SF-295 CNS is 25.2%; in the assay with SF-539 CNS, -4.91% (active); in the assay with UACC-257 melanoma it was 23.3%.

As to `Cc1cc(C)c(N)c(S(=O)(=O)O)c1`, the growth in the assay on DU-145 prostate is 129%; with K-562 leukemia, 113%; in the assay on MALME-3M melanoma it was 104%; in the assay on MDA-MB-231 breast it was 97.8%; in the assay with RXF 393 renal, 133%; in the assay on SF-268 CNS it was 115%. Further, the growth with SF-295 CNS is 104%; in the assay on SF-539 CNS it was 84.4%; in the assay on UACC-257 melanoma, 122%.

In the case of `N#CSc1cc(S(N)(=O)=O)ccc1N`, the growth in the assay on DU-145 prostate was 115%; in the assay with K-562 leukemia, 113%; in the assay on MALME-3M melanoma, 110%; with MDA-MB-231 breast it was 108%; in the assay on RXF 393 renal, 119%; with SF-268 CNS, 108%. The values for the growth in the assay on SF-295 CNS, in the assay on SF-539 CNS and in the assay on UACC-257 melanoma were 120%, 102% and 107%, respectively.

For the molecule `COC(=O)C(O)c1ccccc1` (stereo not given), the growth in the assay on DU-145 prostate is 114%; with K-562 leukemia, 101%; in the assay on MALME-3M melanoma, 134%; in the assay with MDA-MB-231 breast, 91%; in the assay with RXF 393 renal, 111%; in the assay with SF-268 CNS, 102%. In addition, the growth in the assay on SF-295 CNS was 139%; in the assay with SF-539 CNS it was 98%; in the assay with UACC-257 melanoma, 116%; with M14 melanoma, 105%.

In the case of `CC1(C)Nc2cccc3c(N=Nc4ccc(N=Nc5ccccc5)c5ccccc45)ccc(c23)N1`, the growth in the assay with DU-145 prostate is 120%; in the assay with K-562 leukemia, 123%; in the assay on MALME-3M melanoma, 132%; in the assay with MDA-MB-231 breast, 66.9%; with RXF 393 renal it was 124%; with SF-268 CNS it was 106%. Further, the growth is 100% with SF-295 CNS, 94.5% with SF-539 CNS and 95.9% in the assay with UACC-257 melanoma.

For the molecule `Cc1cc(N)c(S(=O)(=O)O)c(N)c1`, the growth was 96.6% with DU-145 prostate; 125% in the assay on K-562 leukemia; 118% in the assay on MALME-3M melanoma; 103% with MDA-MB-231 breast; 112% in the assay with RXF 393 renal; 109% with SF-268 CNS. The growth was 96% in the assay with SF-295 CNS, 96.8% with SF-539 CNS and 104% in the assay with UACC-257 melanoma.

Take `CCOC(=O)C(O)C(O)C(=O)OCC` (stereo not given): the growth is 106% with DU-145 prostate; 102% with K-562 leukemia; 106% in the assay with MALME-3M melanoma; 110% in the assay with MDA-MB-231 breast; 125% with RXF 393 renal; 102% with SF-268 CNS. The growth in the assay with SF-295 CNS was 104%; with SF-539 CNS, 109%; with UACC-257 melanoma it was 106%; in the assay with M14 melanoma, 104%.

Regarding `CC(C)OC(C(=O)O)c1ccccc1` (stereo not given), the growth with DU-145 prostate was 113%; in the assay with K-562 leukemia, 124%; in the assay on MALME-3M melanoma it was 133%; in the assay on MDA-MB-231 breast, 99.3%; in the assay with RXF 393 renal, 117%; in the assay on SF-268 CNS it was 104%. For the same molecule, the figures for the growth in the assay on SF-295 CNS, with SF-539 CNS and with UACC-257 melanoma were 138%, 102% and 116%, respectively.

On to `CN(C)CCN(Cc1ccccc1)c1ccccc1`, for which the growth in the assay on DU-145 prostate is 120%; in the assay on K-562 leukemia, 81.7%; in the assay on MALME-3M melanoma it was 123%; in the assay with MDA-MB-231 breast it was 91.7%; in the assay with RXF 393 renal, 103%; with SF-268 CNS, 114%. Moreover, the growth in the assay on SF-295 CNS is 110%; in the assay with SF-539 CNS it was 121%; in the assay on UACC-257 melanoma, 126%.

In the case of `COc1ccc(C(C)C=O)cc1` (stereo not given), the growth with DU-145 prostate was 109%; in the assay on K-562 leukemia it was 104%; in the assay on MALME-3M melanoma, 133%; with MDA-MB-231 breast it was 110%; in the assay with RXF 393 renal, 139%; in the assay on SF-268 CNS, 114%. Further, the growth in the assay on SF-295 CNS is 115%; in the assay on SF-539 CNS, 99%; in the assay on UACC-257 melanoma it was 117%; in the assay on M14 melanoma, 109%.

Turning to `CC(=O)/C(Cc1ccccc1)=N/O`, the growth was 115% in the assay with DU-145 prostate; 85.5% in the assay with K-562 leukemia; 104% in the assay on MALME-3M melanoma; 100% in the assay on MDA-MB-231 breast; 109% in the assay with RXF 393 renal; 104% in the assay on SF-268 CNS. Further, the growth in the assay on SF-295 CNS was 105%; with SF-539 CNS, 91.9%; in the assay with UACC-257 melanoma, 89.5%; in the assay with M14 melanoma, 94.8%.
